# Screening data (PubChem)
# Pf growth 96h: Primary qHTS for delayed death inhibitors of the malarial parasite plastid, 96 hour incubation; P. falciparum luciferase reporter growth, 96 h; Potency, µM (series often up to 28.7 µM), for the others: at the highest dose activity change, negative = inhibition, actives largely listed as inhibitors; hit rate 6.9% among 320,000; active = well fitted inhibition curve with a large enough effect; inconclusive = small, poorly fitted or top-dose-only effect, or another doubt; inactive = no such curve, though single readings can be large or run the other way; note: % is set by controls: 0 for no effect and ±100 for the full control effect
#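 P. falciparum expressing integrated firefly luciferase, in erythrocytes at 2% hematocrit, 0.05% parasitemia, incubated with compounds 96 h at 37 C, 5% CO2. Growth inhibition read as loss of luminescence; two-generation exposure targets delayed-death apicoplast inhibitors.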
# NS1 inh: qHTS Assay for Inhibitors of Influenza NS1 Protein Function; hit rate 0.4% among 270,000; Potency, µM (series often up to 46.1 µM), without a hit: at the highest dose activity, positive = more growth; note: actives are rising curves; nearly all actives have a fitted effect of over 50% in size
#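 OD600 was taken as the measure of yeast growth restored by compound in an NS1-expressing S. cerevisiae strain. Cells had been washed out of glucose medium and diluted 1:100 into galactose -URA medium, pH 6.0.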
# Pf growth 48h: Primary qHTS for delayed death inhibitors of the malarial parasite plastid, 48 hour incubation | P. falciparum luciferase growth in erythrocytes, 48 h | Potency, µM (series often up to 28.7 µM), inactives show at the top dose activity change, negative = inhibition, most hits filed as inhibitors | hit rate 5.9% among 310,000 | AID 504832, 2011; active = well fitted inhibition curve with a large enough effect; inconclusive = small, poorly fitted or top-dose-only effect, or another doubt; inactive = no such curve, though single readings can be large or run the other way; note: % is set by controls: 0 for no effect and ±100 for the full control effect
#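 Luciferase-expressing parasites in RBCs, 2% Hct / 0.1% parasitemia final; RPMI 1640 + 0.5% Albumax; 37 C, 5% CO2, one generation; luminescence read-out, lower signal = inhibition.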
# SARS PLP yeast: qHTS of Yeast-based Assay for SARS-CoV PLP; Potency, µM (highest dose often 32.9 µM), for inactives: at the highest dose activity, positive = growth rescue, hits mostly activators; AID 485353, 2010; S. cerevisiae expressing SARS-CoV PLpro, growth rescue; hit rate 0.19% among 330,000; note: 0% is about no effect; nearly all actives have a fitted effect of over 55% in size
# RE007 growth inh: qHTS Assay for Inhibitors of the HIV-1 protein Vpr; S. pombe RE007 Vpr strain, BacTiter-Glo ATP luminescence, 24 h; Potency, µM (top dose mostly 92.2 µM), inactives show at the top dose activity change, negative = less growth, usual class: inhibitors; hit rate 0.21% among 360,000; active = well fitted falling curve with a large enough effect; inconclusive = small, poorly fitted or top-dose-only effect; inactive = no such curve, though single readings can be large or run the other way; note: % is set by controls: 0 for no effect and ±100 for the full control effect; nearly all actives have a fitted effect of over 50% in size
#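 Fission yeast RE007 carrying one integrated HIV-1 vpr copy, seeded at OD 0.01 in PMG+AL medium with 23 nL pinned compound. Grown 24 h at 30 degrees; viability read by BacTiter-Glo luminescence after 5 min.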
# The depositor's hits bear a star; i = inactive; ? = inconclusive; nt = no result given; [ ] = remark or other dose. A selection: hits, their analogues and other compounds. The true share with any hit is near 9.5%. Unless noted, calls come from the whole dose curve. Potency is the fitted concentration of half-maximal effect.
SMILES,Pf growth 96h,NS1 inh,Pf growth 48h,SARS PLP yeast,RE007 growth inh
Oc1ccc(CNCc2ccccc2)c2cccnc12,nt,0%,nt,nt,nt
COc1ccc(/C=C/C(=O)NC(C)(C)C)cc1S(=O)(=O)N1CCOCC1,-3%,3%,7%,4%,-10%
Cc1ccc(C)c(OCc2cc(C(=O)N3CCN(c4ccccc4C)CC3C)no2)c1 (stereo unspecified),12µM*,13%,6%,17%,-13%
COc1ccc(N2CCN(CCNC(=O)Nc3ccc(C)cc3Cl)CC2)cc1,2.3µM*,2%,1%,-2%,-4%
O=C(Nc1cc(S(=O)(=O)N2CCCCC2)ccc1Oc1ccccc1)C1=COCCO1,10µM*,13%,10µM*,1%,7%
Cc1ccc2cc(CCNC(=O)c3ccc(S(=O)(=O)N4CCOCC4)cc3)c(=O)[nH]c2c1C,12µM*,8%,?,-5%,0%
COc1ccc(N2CCN(C(=O)CN3C(=O)NC(C)(C4CC4)C3=O)CC2)cc1 (stereo unspecified),-23%,nt,?,2%,-3%
COc1cccc(C(O)c2nc(-c3ccc4ccccc4c3)cs2)c1 (stereo unspecified),nt,nt,nt,nt,-3%
CC(=O)NS(=O)(=O)c1ccc(NC(=O)/C=C/c2ccc(C)o2)cc1,4.7µM*,5%,5%,0%,9%
CN(CC(=O)NC(=O)NCc1ccco1)Cc1nc2ccccc2c(=O)[nH]1,15%[5.75 µM],-1%,-6%,9%,-6%
CCOc1ccc(CN2CCN(c3ncnc4scc(-c5ccccc5)c34)CC2)cc1,1%,0%,-15%,1%,-7%
COc1ccc(NC(=O)CON=CC(=O)Nc2ccc(C)cc2)c(OC)c1,nt,nt,nt,-6%,1%
CCOC(=O)c1ccc(NC(=O)c2nc[nH]c2C(=O)N[C@H](C)CO)cc1,nt,nt,nt,nt,-16%
CC12CCC(C/C1=N\N=C1\NC(=O)/C(=C\c3cccc(Br)c3)S1)C2(C)C (stereo unspecified),13µM*,0%,?,-17%,1%
CCCCNC(=O)c1c(C)cc(=O)oc1C,-3%,-4%,12%,6%,-5%
O=C(CCC(=O)c1ccc(F)cc1)NC1CCCN(Cc2ccccc2F)C1 (stereo unspecified),13µM*,11%,1%,0%,5%
Clc1ccc2c(c1)-c1nnc(Br)n1-c1ccccc1S2,?,-10%,10µM*,-11%,0%
CC(SC1=NCCN1S(=O)(=O)c1ccccc1)c1ccccc1 (stereo unspecified),13µM*,-6%,-23%,-3%,3%
CCOC(=O)c1ccccc1NC(=O)CN(c1ccccc1OCC)S(C)(=O)=O,11%,-4%,9.3µM*,?,-8%
COc1ccccc1N(Cc1cc(=O)[nH]c2ccccc12)C(C)=O,5%,-1%,3%,-1%,14%
CCn1cc(C(=O)NCc2ccc3c(c2)OCO3)c(=O)c2cc(S(=O)(=O)N(C)C)ccc21,?,-22%,12µM*,-24%,-12%
Cc1nn(C)c(C)c1CN(C)S(=O)(=O)c1ccc(F)cc1,-10%,4%,6%,12%,7%
CC(C(=O)NCc1ccccc1Cl)N1C(=O)c2ccccc2C1=O (stereo unspecified),0%,2%,3%,0%,48%
COc1ccc(-c2cc(C(=O)N3CCCCCC3)c3ccccc3n2)cc1,3.3µM*,nt,9.3µM*,6%,-7%
Cc1cc(O)cc(O)c1-c1onc(C(F)(F)F)c1-c1cscn1,56%,-8%,3%,-4%,-3%
SMILES,Pf growth 96h,NS1 inh,Pf growth 48h,SARS PLP yeast,RE007 growth inh
Cn1c(Sc2ccccc2Cl)c(C=O)c2ccccc21,?,-2%,?,8%,1%
COc1ccc(OC2CCN(S(=O)(=O)c3ccc(F)cc3)CC2)cc1,-19%,-7%,-20%,-2%,14%
O=C1CCC[C@@H]2[C@H]3CCC[N+]4([O-])CCC[C@@H](CN12)[C@@H]34 (stereo partly specified),?,4%,-2%,1%,-2%
CCc1nnc(SCC(=O)N2CCc3ccccc32)n1CC,?,0%,1%,-1%,-12%
CC(=O)Nc1sc2c(c1C(=O)N1CCOCC1)CCCCC2,12µM*,-4%,6%,4%,-5%
C=CCN1C(c2cccc(C(F)(F)F)c2)=CS/C1=C(/C#N)c1nnc(N2CCOCC2)n1-c1ccccc1,12µM*,-13%,10µM*,12%,nt
O=C(CSc1nc2ccccc2s1)c1sc2sc3ccccc3[n+]2c1O,nt,2%,nt,nt,nt
O=C1/C(=C/c2cccc(F)c2)Oc2cc(O)ccc21,32%,-88%,24%,-12%,-25%
CC1=NN(c2ccccc2)C(=O)C1c1ccccc1 (stereo unspecified),?,5%,-19%,14µM*,1%
CCOC(=O)C1=C(C)N2C(=C(C#N)[C@@H]1c1ccc(C(=O)OC)cc1)SC[C@@]2(O)C(C)(C)C,nt,21%,13µM*,-15%,-24%
Cc1ccc(NC(=O)Cn2cnc3c(NCc4ccccc4)ncnc32)cc1C,nt,nt,nt,1%,9%
CCNc1nc(NCC)n2c(SCC(=O)c3ccccc3F)nnc2n1,?,nt,?,-2%,3%
COc1ccc(C(=O)C2CCCN(C(=O)c3cc(C4CC4)[nH]n3)C2)c(C)c1 (stereo unspecified),15µM*,6%,10%,-1%,13%
CS(=O)(=O)c1ccc2nc(NC(=O)Nc3ccc(Cl)cc3)sc2c1,1.2µM*,13%,?,8%,7%
CCC1(c2ccc(F)cc2)NC(=O)N(CC(=O)N(C)C2CCS(=O)(=O)C2)C1=O (stereo unspecified),5%,nt,2%,0%,2%
CN1c2ccccc2N(C)C1c1ccc2c(c1)OCO2,28%,-1%,4.7µM*,2%,-11%
CC(=O)N1CCN(C(=O)c2ccc3oc(CCCc4ccccc4)nc3c2)CC1,13µM*,-5%,0%,?,-4%
Oc1ccc(CNc2ccc(C(F)(F)F)cc2Cl)c2cccnc12,3.3µM*,nt,1.7µM*,-2%,nt
CCCN1Cc2cc(OC)ccc2-c2ccccc2S1(=O)=O,nt,nt,nt,1%,2%
CCOC(=O)[C@@H]1[C@H]2COc3ccccc3[C@@H]2N2C(=O)N(c3ccc(C(F)(F)F)cc3)C(=O)[C@@]12C,nt,nt,nt,4%,-3%
COc1ccc(N2C(=O)CC3(CCCC3)CC2=O)cc1,6.6µM*,18%,21%,25%,-19%
COc1ccc(NC(=O)CSc2ccccc2)cc1S(=O)(=O)N1CCOCC1,12µM*,-8%,-14%,-4%,-17%
CCOC(=O)c1c(S(=O)(=O)NCC(=O)Nc2ccccc2)c(C)n(C)c1C,52%,-10%,5%,-5%,-18%
